Source: PubChem BioAssay
POLH inh – qHTS for Inhibitors of Polymerase Eta | DNA polymerase eta (Homo sapiens), Q9Y253 | recombinant Pol eta, fluorescent DNA replication assay | Potency, µM (doses to about 114 µM), for inactives: at the top dose activity change, negative = inhibition, most hits filed as inhibitors | actives 1.2% (n = 390,000) | AID 588591, 2011; also: % is scaled to controls: 0 for no effect and ±100 for the full control effect
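Pol eta (10 nM) was preincubated with compounds for 15 min at room temperature, after which fluorescent replication substrate (50 nM final) was added to start the reaction. Fluorescence was read kinetically at 0 and 10 min.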
Pol iota inh – qHTS for Inhibitors of Polymerase Iota; DNA polymerase iota (Homo sapiens), Q9UNA4; Potency, µM (doses to about 115 µM), without a hit: at the top dose activity, negative = inhibition, actives largely listed as inhibitors; Pol iota fluorescent replication assay, 10 min; AID 588590, 2011; actives 1% (n = 390,000)
Target sequence (Q9UNA4 whole entry, looked up): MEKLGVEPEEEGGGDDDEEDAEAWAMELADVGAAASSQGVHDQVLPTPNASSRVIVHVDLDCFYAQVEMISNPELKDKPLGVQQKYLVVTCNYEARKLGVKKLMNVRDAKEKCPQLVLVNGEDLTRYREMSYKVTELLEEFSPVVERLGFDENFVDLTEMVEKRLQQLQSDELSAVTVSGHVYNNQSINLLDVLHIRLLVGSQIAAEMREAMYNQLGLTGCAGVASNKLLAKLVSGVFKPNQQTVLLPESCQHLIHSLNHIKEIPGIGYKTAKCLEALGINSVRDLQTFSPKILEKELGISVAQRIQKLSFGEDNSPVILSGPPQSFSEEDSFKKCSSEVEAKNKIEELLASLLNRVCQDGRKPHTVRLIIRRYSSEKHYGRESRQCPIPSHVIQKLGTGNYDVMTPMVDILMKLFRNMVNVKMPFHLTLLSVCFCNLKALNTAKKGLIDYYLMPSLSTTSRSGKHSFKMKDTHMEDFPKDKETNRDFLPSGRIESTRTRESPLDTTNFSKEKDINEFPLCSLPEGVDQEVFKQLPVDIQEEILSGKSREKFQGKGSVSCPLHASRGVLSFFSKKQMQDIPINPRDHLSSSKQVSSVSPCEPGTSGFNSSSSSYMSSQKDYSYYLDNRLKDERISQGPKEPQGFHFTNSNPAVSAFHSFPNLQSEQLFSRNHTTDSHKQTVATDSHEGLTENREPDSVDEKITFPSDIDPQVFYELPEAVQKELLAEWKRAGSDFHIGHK
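Pol iota at 10 nM preincubated 15 min with compounds at room temperature; reaction started with fluorescent substrate, 50 nM final. Fluorescence read kinetically at 0 and 10 min; buffer-only wells as negative control.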
WRN helicase inh – qHTS for Inhibitors of WRN Helicase | WRN helicase unwinding, fluorescent forked duplex, kinetic | Potency, µM (highest dose often 114 µM), inactives show at the highest dose activity change, negative = inhibition, usual class: inhibitors | actives 0.46% (n = 360,000) | AID 651768, 2012; also: % is scaled to controls: 0 for no effect and ±100 for the full control effect; nearly all actives have a fitted effect of over 55% in size
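WRN at 20 nM final preincubated with compound 15 min at room temperature; reaction started with 100 nM fluorophore/quencher forked duplex oligonucleotide and 2 mM ATP final. Unwinding followed kinetically by red fluorescence (ex 525, em 598 nm).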
POLB inh – qHTS Assay for Inhibitors of DNA Polymerase Beta; P06746; Pol beta primer extension/strand displacement, fluorescence kinetic; Potency, µM (top dose mostly 114 µM), without a hit: top-dose activity change, negative = inhibition, actives largely listed as inhibitors; actives 1.3% (n = 340,000); AID 485314, 2010; also: % is scaled to controls: 0 for no effect and ±100 for the full control effect
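Pol beta (10 nM) was preincubated with compound for 15 min at room temperature. The reaction was then started with 50 nM substrate and read immediately and after a further 10 min at room temperature.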
POLK inh – qHTS for Inhibitors of Polymerase Kappa | DNA polymerase kappa (Homo sapiens), Q9UBT6 | purified Pol kappa, fluorescent DNA synthesis assay, 10 min | Potency, µM (highest dose often 107 µM), for inactives: at the top dose activity, negative = inhibition, usual class: inhibitors | actives 0.53% (n = 400,000); also: % is scaled to controls: 0 for no effect and ±100 for the full control effect
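Pol kappa 10 nM + cpd, 15 min RT; start w/ substrate 50 nM final; fluorescence kinetic read, 0 and 10 min. Neg ctrl: buffer, no enzyme.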
Starred values were filed as active, the others as inactive; ? = inconclusive; . = not tested or not shown; [ ] = another dose, or the depositor's remark. A selection: hits, their analogues and other compounds. The true share with any hit is near 2.3%. Calls follow the shape of the dose curve; as a rule, active = well fitted curve in the direction sought with a large enough effect; inconclusive = small, poorly fitted or top-dose-only effect, or another doubt; inactive = no such curve, though single readings can be large; an effect the other way counts as inactive or inconclusive. Potency is read from the fitted curve at half-maximal effect.

SMILES	POLH inh	Pol iota inh	WRN helicase inh	POLB inh	POLK inh
Cc1nnc(N/N=C/c2cccc(OCc3ccc(Cl)c(Cl)c3)c2)n1N	?	6.3µM*	-6%	-8%	-6%
CCS(=O)(=O)N1CCc2cc(C(=O)Nc3ccc(Br)cc3F)ccc21	3%	?	.	-4%	-27%
CN1C(=O)NC(c2ccccc2)C2=C1CN(c1ccc3ccccc3c1)C2=O (stereo unspecified)	11µM*	9%	-16%[11.6 µM]	-10%	-4%
CC(C)(C)C(=O)c1sc2nc(-c3cccs3)cc(C(F)(F)F)c2c1N	-11%	8%	100µM*	3%	2%
O=C(/C=C/c1ccc(Br)o1)Nc1nccs1	?	20µM*	-6%	?	?
Cc1ccc(CSc2oc(-c3ccco3)nc2S(=O)(=O)c2ccc(Br)cc2)cc1	-9%	56µM*	.	-27%	?
COc1cc(NS(=O)(=O)c2ccc(Nc3nc(-c4ccccn4)cs3)cc2)nc(OC)n1	-12%	65%	?	20%	-7%
CC1CCc2nc3ccc(S(=O)(=O)N4CCC(C(=O)NCc5ccccc5Cl)CC4)cc3c(C(=O)O)c2C1 (stereo unspecified)	?	50µM*	-18%	40µM*	?
N#Cc1c(SCC(=O)Nc2ccc(Cl)cc2Cl)sc2c(O)cc(=O)[nH]c12	25µM*	32µM*	-3%[11.6 µM]	10%	-41%
CC(=O)NC1C(=O)N(CCN2CCOCC2)c2ccc(C)cc21 (stereo unspecified)	25µM*	-14%	-18%	?	-10%
COc1ccc(/C=C/C(=O)O)cc1S(=O)(=O)N1CCCC1	18µM*	41%	-28%	?	-11%
CS(=O)(=O)c1ccc2nc(NC(=O)Nc3ccc(Cl)c(Cl)c3)sc2c1	-16%	139%	-4%	-16%	-8%
Cc1cccc(OCC(=O)Nc2sc3c(c2C#N)CCC3)c1	-11%	12%	-3%	1%	-8%
COC(=O)Cc1[nH]nc2c1C(c1cc(OC)c(OC)c(OC)c1)C(C#N)=C(N)O2 (stereo unspecified)	-8%	14%	-11%	?	-4%
CC(=O)Oc1cc(-c2coc3cc(OC(C)=O)c(OC(C)=O)c(OC(C)=O)c3c2=O)cc(OC(C)=O)c1OC(C)=O	.	.	.	.	0.35µM*
CCN(c1ccccc1)c1ncnc2c1cnn2-c1ccc(OC)cc1	-6%	-3%	.	-2%	-9%[60.1 µM]
COc1cc(/C=C2\COC/C(=C\c3cc(OC)c(OC)c(OC)c3)C2=O)cc(OC)c1OC	?	11µM*	-18%	-2%	-21%
CCN1C(=NCc2cccc(Cl)c2)N[C@@H](c2cccc(C(F)(F)F)c2)C(C(=O)OC)=C1C	.	?	.	.	-15%
Cc1cc(C)cc(NC(=O)c2ccc([N+](=O)[O-])o2)c1	-3%	6%	-3%	12%	-23%
CC(=O)c1ccc(NC2=C(N3CCOCC3)C(=O)c3ccccc3C2=O)cc1	-5%	?	-16%	3%	-11%
COc1cccc(NS(=O)(=O)c2ccc3c(c2)CCCN3C(C)=O)c1	5%	-34%	-5%	79µM*	-6%
O=c1c(O)c(-c2ccc(O)cc2)oc2cc(O)ccc12	.	.	.	.	-11%[19.4 µM]
NC(C(=O)O)[C@H](O)C(=O)O (stereo partly specified)	.	.	.	.	5%[19.4 µM]
Cc1cc(C)cc(N=C2NC(=O)/C(=C/c3cccs3)S2)c1	-9%	-9%	-6%	20%	-11%
COc1ccc(NC(=O)c2cc(-c3ccc(C)o3)nc3ccccc23)c(OC)c1	-18%	-23%	-4%	.	-9%
SMILES	POLH inh	Pol iota inh	WRN helicase inh	POLB inh	POLK inh
COc1cccc(Cn2c(C)c(CNCc3ccccc3Cl)c(C(=O)O)c2C)c1	-8%	22%	.	?	-13%
O=C(CCl)c1ccc2c(c1)CCCC2	.	11µM*	.	.	-7%
COc1cc(/C=C2/C(=N)N3N=C(C(C)C)SC3=NC2=O)ccc1OS(=O)(=O)c1ccccc1	?	?	-8%	0%	-13%
COC(=O)c1c(NC(=O)CCCOc2ccc(C(C)(C)C)cc2)sc2c1C(C(=O)OC)CC2 (stereo unspecified)	-12%	89µM*	.	-10%	?
Cc1ccsc1C=Nc1ccc(O)cc1	14µM*	13µM*	35µM*	?	89µM*
O=C1CCCC(=NNC(=O)c2cc3ccccc3cc2O)C1	-15%	79µM*	-25%	.	-39%
Cc1cccc(CNC(=O)CCCn2c(=O)c3cccn3c3ccc(F)cc32)c1	-14%	20%	.	19%	1%
COc1cc(O)c2c(=O)c3c(OC)c(O)ccc3oc2c1	-21%	8%	-6%	-27%	-6%
N#C/C(=C\c1coc2ccccc2c1=O)C(N)=S	-20%	94%	-25%	0%	-6%
COc1cc(CNC(=O)c2cnc(C)cn2)cc(OC)c1	11%	149%	-28%	21%	-15%
CCN(CC)CCn1nc2c3c(cccc3c1=O)-c1ccccc1-2	-10%	?	-1%[11.6 µM]	10µM*	-64%
CCOc1ccc(C(=O)c2cn(CC(=O)Nc3ccc4c(c3)OCCO4)c3ccc(F)cc3c2=O)cc1	-9%	17%	.	25%	-8%
COc1ccc(C2=Nn3c(nnc3-c3ccccc3Cl)SC2)cc1OCC1CC1	-23%	30%	.	.	40µM*
CSCC[C@H](NC(=O)[C@H](CC(C)C)NC(=O)CNC(=O)[C@H](Cc1ccccc1)NC(=O)[C@H](Cc1ccccc1)NC(=O)[C@H](CCC(N)=O)NC(=O)[C@H](CCC(N)=O)NC(=O)[C@@H]1CCCN1C(=O)[C@H](CCCCN)NC(=O)[C@@H]1CCCN1C(=O)[C@@H](N)CCCN=C(N)N)C(N)=O	.	.	.	.	14%[60.1 µM]
Cc1oc2c(c1C(=O)c1ccccc1)C(=O)C(=O)c1ccccc1-2	20µM*	0.89µM*	?	56µM*	-10%
CCOc1cccc(C2c3[nH]c4ccccc4c3CCN2C(=O)Cc2cccc(OCC)c2OCC)c1 (stereo unspecified)	-16%	18%	.	-29%	-8%
Cc1cc(Cl)ccc1N=c1ssnc1Cl	-18%	?	50µM*	10%	0%
O=C1OC(NC(=O)c2ccccc2)C(n2cc(CO)nn2)=C1Cl (stereo unspecified)	-5%	?	50µM*	5%	-8%
CC(OC(=O)CSc1ccc([N+](=O)[O-])cc1)C(=O)NCc1ccccc1 (stereo unspecified)	-13%	?	50µM*	.	3%
Cc1ccc(C2C(C#N)=C(N)N(c3cccnc3)C3=C2C(=O)CCC3)s1 (stereo unspecified)	56µM*	?	-7%[11.6 µM]	?	-2%[60.1 µM]
O=Cc1ccccc1C=O	.	.	.	.	24µM*
O=c1c2cc3c(cc2n(Cc2ccc(Cl)cc2)c(=O)n1Cc1nc(-c2ccccc2)no1)OCO3	-9%	89µM*	.	-1%	?
COc1cc(/C=C2/C(=N)N3C(=NC2=O)SN=C3S(C)(=O)=O)ccc1OC(=O)c1ccco1	50µM*	?	-17%[11.6 µM]	-8%	-19%
O=[N+]([O-])c1c(Nc2ccccc2O)cc(Cl)c2nonc12	45µM*	11µM*	?	18µM*	-2%
CN(Cc1ccccc1)/[N+]([O-])=N/Oc1ccc([N+](=O)[O-])cc1[N+](=O)[O-]	.	?	.	.	1%
Cc1cc(C)cc(C(=O)Nc2ccc(-c3nc4ncccc4o3)cc2)c1	?	-4%	.	14µM*	-9%
Cc1ccc(NC(=O)COC(=O)c2ccccc2OCC(=O)Nc2ccc(Br)cc2)c(C)c1	.	?	.	.	-11%
NS(=O)(=O)c1cccc(NC(=O)c2ccc3nc[nH]c3c2)c1	79µM*	?	?	50µM*	?
Oc1cccc(O)c1	.	.	.	.	-2%[60.1 µM]
